Data published in PubChem BioAssay (NCATS).
Inconclusive results are not listed. Where a call stands in place of a potency, no number is given. Calls of active or inactive are those of the source. Calls come from the whole dose curve; as a rule, active = well fitted cell-killing curve with a large enough effect; inconclusive = small, poorly fitted or top-dose-only effect, or effect the other way; inactive = no such curve, though single readings can be large or run the other way.

assay: Cell Viability - LYMP2-005 (AID 967); settings: LYMP2-005 lymphoblastoid cell viability; series mostly up to 92.2 µM
Description: NIH Chemical Genomics Center [NCGC]
NIH Molecular Libraries Screening Centers Network [MLSCN]
National Institutes of Environmental Health Sciences [NIEHS]
National Toxicology Program [NTP]
We have developed a 1536-well cell-based assay for quantitative high throughput screening (qHTS) against a number of cell lines to determine in vitro cytotoxicity of small molecules. This particular assay uses a human lymphoblastoid cell line (LYMP2-005) purchased from Coriell Institute for Medical Research.
NCGC Assay Protocol Summary:
The CellTiter-Glo luminescent cell viability assay (Promega) is a homogeneous method to measure the number of viable cells in culture. The end point readout of this assay is based on quantitation of intracellular ATP, an indicator of metabolic activity, using the luciferase reaction. Luciferase catalyzes the oxidation of beetle Luciferin to oxyluciferin and light in the presence of ATP. The luminescent signal is proportional to amount of ATP present.
Using the CellTiter-Glo luminescent cell viability assay, the amount of cellular ATP was measured in the lymphoblastoid cell line with complete culture medium following compound treatment for 24 hours. The assay was performed in opaque white Kalypsys 1536-well plates. In the screen, tetraoctylammonium bromide was used as positive control. Library compounds were measured for their ability to cause acute toxicity in the cell line, as reflected by a decrease in intracellular ATP levels, in a concentration-dependent manner. […] AC50 values were determined from concentration-response data modeled with the standard Hill equation.
qHTS protocol for CellTiter Glo lymphoblastoid cellular assay
[Step] [Parameter] [Value] [Description]
1. Reagent; 5 uL; 2500 lymphoblastoid cells/well
2. Time; 5 hr; 37 C incubation
4. Controls; 23 nL; Tetraoctylammonium bromide 6.4pM to 92 uM
5. Time; 24 hr; 37 C incubation
6. Reagent; 5 uL; CellTiter Glo reagent
7. Time; 30 min; Room Temperature
8. Detection; Luminescence; Viewlux plate reader
Keywords: cell viability, cytotoxicity, lymphoblastoid cell line, luminescence, NTPHTS, NTPHTS_NCGC, NIEHS, DSSTox, MLSMR, MLSCN, NIH Roadmap, qHTS, NCGC
Potency is the fitted concentration of half-maximal effect.

Structure (SMILES)	Potency
NC(=O)N1c2ccccc2C=Cc2ccccc21	inactive
COc1cc(Cc2cnc(N)nc2N)cc(OC)c1OC	inactive
O=c1[nH]c(=O)n([C@H]2C[C@H](O)[C@@H](CO)O2)cc1Br	inactive
Nc1ncn([C@@H]2O[C@H](CO)[C@@H](O)[C@H]2O)c(=O)n1	12.6 µM (active)
CN=C(NC#N)NCCSCc1nc[nH]c1C	inactive
CCCCOCCOCCOCc1cc2c(cc1CCC)OCO2	inactive
COc1ccc(CN(CCN(C)C)c2ccccn2)cc1	inactive
NC(=Nc1ccccc1)Nc1ccccc1	inactive
Nc1nc(N)c2nc(-c3ccccc3)c(N)nc2n1	inactive
CCCCNC(=O)NS(=O)(=O)c1ccc(C)cc1	inactive
